From PubChem
Shown are actives, neighbours in structure and some others; about 0.5% of the full set was active somewhere.
RGS12 GoLoco inh-1 – blocks human Gai1 binding to RGS12 GoLoco peptide, red readout | P63096 | Gai1:RGS12 GoLoco peptide FP, rhodamine, 10 min | Potency, µM (doses to about 61.6 µM), most hits filed as inhibitors | actives 0.44% (n = 230,000) | AID 880; active = well fitted inhibition curve with a large enough effect, not every such curve was filed as active; inactive = no such curve, though single readings can be large or run the other way; note: nearly all actives have a fitted effect of over 30% in size
Menin-MLL TR inh – inhibitors of human menin-MLL interaction, mutant MLL peptide. O00255. Menin + Texas Red MLL mutant peptide, fluorescence polarization. Potency, µM (titrated, usually from 61.6 µM), hits mostly inhibitors. actives 0.23% (n = 270,000). AID 1768; active = well fitted inhibition curve with a large enough effect in the polarisation, with a control signal flat, not every such curve was filed as active; inconclusive = small, poorly fitted or top-dose-only effect, or effect the other way, or a change in a side signal; inactive = no such curve, though single readings can be large or run the other way; the % refers to the polarisation
MLL CXXC-DNA inh – inhibitors of human MLL CXXC domain-DNA interaction. MLL-CXXC / FITC-HOXA9 DNA fluorescence polarization. Potency, µM (titrated, usually from 115 µM), actives largely listed as inhibitors. actives 0.037% (n = 290,000); active = well fitted inhibition curve with a large enough effect in the polarisation, with a control signal flat, not every such curve was filed as active; inconclusive = small, poorly fitted or top-dose-only effect, or effect the other way, or a change in a side signal; inactive = no such curve, though single readings can be large or run the other way; the % refers to the polarisation
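Fluorescence polarization: 7 uM MLL-CXXC (stock) preincubated 5 min with compounds, then 50 nM fluorescein-HOX-A9 DNA (stock) added; 30 min ambient. Buffer 50 mM Tris-HCl pH 7.5, 50 mM NaCl, 1 mM DTT, 0.05% BSA.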
TR SRC2 fluor cs – Texas Red fluorescence interference in TRb-SRC2 counter-screen; Potency, µM (titrated, usually from 106 µM); AID 1479; actives 0.29% (n = 280,000); TRb/SRC2 Texas Red total fluorescence interference; active = well fitted curve in either direction with a large enough effect; inconclusive = small, poorly fitted or top-dose-only effect
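Flags fluorescent or light-absorbing compounds by total fluorescence, S + 2P, at 555 nm excitation and 632 nm emission. Mixture: 20 nM Texas Red SRC2 peptide, 0.6 uM human TRb LBD, 1 uM T3, 5% DMSO; compound exposure 5 h at ambient temperature.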
Menin MLL FP FL – displaces fluorescein MLL peptide from human menin; FP activity change, % at 61.4 µM; 290,000 tested, under 10 active; AID 1766; Fluorescence polarization, fluorescein-MLL peptide displacement from menin; active = well fitted curve in the direction sought with a large enough effect in the polarisation, not every such curve was filed as active; inconclusive = small, poorly fitted or top-dose-only effect, or effect the other way, or a change in a side signal; inactive = no such curve, though single readings can be large or run the other way; the % refers to the polarisation
TRb SRC2 PPI – inhibitors of human thyroid hormone receptor beta-SRC2 interaction. AID 1469. TRbeta-SRC2 peptide binding, fluorescence polarization; receptor liganded with 1 µM T3. Potency, µM (titrated, usually from 106 µM), hits mostly inhibitors. P10828. actives 0.065% (n = 280,000); note: nearly all actives have a fitted effect of over 50% in size
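Fluorescence polarization of 20 nM Texas Red SRC2 peptide (20-aa NR interaction domain) bound to 0.6 uM human TRb ligand-binding domain, with 1 uM T3, after 5 hr at ambient temperature; inhibition seen as decreased polarization.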
RGS12 GoLoco inh-2 – disrupts Gai1 binding to human RGS12 GoLoco peptide; actives 50% (n = 110); Gai1/rhodamine-RGS12 GoLoco peptide fluorescence polarization; Potency, µM (highest dose often 57.1 µM), usual class: inhibitors; shares compounds with RGS12 GoLoco inh-1; AID 2390
MLL CXXC Fl – disrupts human MLL CXXC domain binding to DNA; MLL CXXC-DNA binding, fluorescein FP; Potency, µM (top dose mostly 345 µM), most hits filed as inhibitors; shares compounds with MLL CXXC-DNA inh; actives 70% (n = 200); AID 624160; note: nearly all actives have a fitted effect of over 80% in size
MLL CXXC FP-TR – inhibitors of human MLL CXXC domain-DNA interaction, Texas Red format; shares compounds with MLL CXXC-DNA inh; MLL CXXC-DNA binding, Texas Red fluorescence polarization; Potency, µM (top dose mostly 345 µM), actives largely listed as inhibitors; actives 40% (n = 200); note: nearly all actives have a fitted effect of over 75% in size
MLL CXXC TRF – MLL CXXC-DNA interaction inhibition, HTRF readout. shares compounds with MLL CXXC-DNA inh. MLL CXXC-DNA binding, HTRF, biochemical. Potency, µM (titrated, usually from 172 µM), most hits filed as inhibitors. actives 30% (n = 210); note: nearly all actives have a fitted effect of over 80% in size
A number is an active result; – = inactive; ? = inconclusive; · = no result shown. Unless noted, calls come from the whole dose curve; as a rule, active = well fitted curve in the direction sought with a large enough effect; inconclusive = small, poorly fitted or top-dose-only effect, or another doubt; inactive = no such curve, though single readings can be large; an effect the other way counts as inactive or inconclusive.

SMILES	RGS12 GoLoco inh-1	Menin-MLL TR inh	MLL CXXC-DNA inh	TR SRC2 fluor cs	Menin MLL FP FL	TRb SRC2 PPI	MLL CXXC Fl	MLL CXXC FP-TR	MLL CXXC TRF	others
Cc1cc2c(cc1C)[n+](C)cn2CC(O)COCc1ccccc1 (centres undefined)	11µM	–	–	–	–	–	·	·	·	RGS12 GoLoco inh-2=22µM
CCc1ccc(NC(=O)c2ccc(Cn3nc(N4CCN(c5ccccc5)CC4)ccc3=O)o2)cc1	·	·	·	–	·	–	·	·	·
COc1cc(/C=C2\C(=O)NN(c3ccccc3)C2=O)cc([N+](=O)[O-])c1O	–	?	25µM	–	–	–	45µM	113µM	–
CCC(=O)Nc1ccc(-c2nnc(SCC(=O)N3CCCCC3)n2C)cc1	–	–	–	–	–	–	·	·	·	RGS12 GoLoco inh-2=–
Cc1nn(-c2ccc(F)cc2)c(-n2cccc2)c1C(=O)NCCc1ccc(Cl)cc1	·	·	·	–	·	–	·	·	·
O=c1[nH]c(-[n+]2ccccc2)c(/C=N/NC([S-])=Nc2ccccc2)s1	–	·	35µM	–	?	–	?	?	–
COc1ccc(NS(=O)(=O)c2ccc(Cl)s2)cn1	–	·	?	–	?	–	126µM	–	–
CCc1sc(C(C2C(=O)CC(C)(C)CC2=O)C2C(=O)CC(C)(C)CC2=O)cc1[N+](=O)[O-]	–	–	?	–	–	–	–	113µM	31µM
CC[n+]1c(C)cc2c(sc3ccccc32)c1C	4.47µM	–	–	–	–	–	·	·	·
O=C(O)/C=C/C(=O)c1c(-c2ccccc2)[nH]c2ccccc12	·	–	?	·	–	·	7.1µM	159µM	49µM
CCn1c(SCC(=O)N2CCN(c3cccc(Cl)c3)CC2)nc2ccccc2c1=O	–	–	–	–	–	–	·	·	·	RGS12 GoLoco inh-2=–
CCOC(=O)COc1ccc(/C=C2/C(=O)NN(c3ccc(F)cc3)C2=O)cc1OC	·	–	?	·	–	·	?	?	–
ClCCl	–	·	·	–	·	–	·	·	·
COc1cc(/C=C2\C(=O)NN(c3ccc(C)cc3)C2=O)cc([N+](=O)[O-])c1O	–	?	22µM	–	–	–	18µM	89µM	–
CCOC(=O)c1ccc(NC(=O)CN2C(=O)c3cccnc3Oc3ccc(Cl)cc32)cc1	·	·	·	–	·	–	·	·	·
O=[N+]([O-])c1cccc(-c2cn3nc(-c4ccccc4)c(-c4ccccc4)nc3n2)c1	–	·	40µM	–	?	–	179µM	–	–
O=C(Cn1c2[n+](c3ccc(C(F)(F)F)cc31)CCCCC2)Nc1ccccc1	3.16µM	–	–	–	–	–	·	·	·
CC1=C(C(=O)N2CCOCC2)C(c2cccs2)NC(=O)N1 (centres undefined)	–	–	–	–	–	–	·	·	·
CN(C)c1ccc(C(c2ccccc2)c2ccc(N(C)C)cc2)cc1	·	·	·	–	·	–	·	·	·
Cc1cc(C)n(CC(O)COCc2ccccc2)n1 (centres undefined)	·	–	–	–	–	–	·	·	·
O=C(O)CN1C(=O)/C(=C\c2cccc(OCc3ccc(Cl)cc3Cl)c2)SC1=S	·	–	?	·	–	·	?	–	–
COc1ccc2cc(Br)ccc2c1CC(=O)NCC1CCCO1 (centres undefined)	–	–	32µM	–	–	–	–	–	–
Cc1ccccc1Oc1ncnc2oc(-c3ccccc3)cc12	–	–	–	–	–	–	·	·	·
N.N.O=C(O)C1(C(=O)O)CCC1.[Pt]	–	–	?	–	?	–	–	?	49µM
CCCCC1(C)OC(=O)C(=Cc2ccc(-c3ccc(Cl)c(C(=O)O)c3)o2)C(=O)O1 (centres undefined)	–	·	40µM	–	–	–	22µM	45µM	49µM
CCc1nc2ccc(C(=O)NCCc3ccc(OC)c(OC)c3)cc2nc1CC	·	–	–	–	–	–	·	·	·
O=C(Cn1c(=O)oc2cc(S(=O)(=O)N3CCCC3)ccc21)Nc1ccc(OC(F)(F)F)cc1	·	·	·	–	·	–	·	·	·
O=C(Nc1cc(C(=O)Nc2ccc(S(=O)(=O)O)cc2S(=O)(=O)O)cc(C(=O)Nc2ccc(S(=O)(=O)O)cc2S(=O)(=O)O)c1)Nc1cc(C(=O)Nc2ccc(S(=O)(=O)O)cc2S(=O)(=O)O)cc(C(=O)Nc2ccc(S(=O)(=O)O)cc2S(=O)(=O)O)c1	–	?	3.5µM	–	?	–	4.5µM	11µM	3.1µM
